# Data reported in the supplement of paper PMC7366291.
# Structures can show the parent of a compound that is named as a salt. ± gives the standard deviation of the averaged measurements.
# Test system: Danio rerio Tg(wt1b:EGFP) embryo, pronephros
# Experiment: pronephric angle neck segment to proximal convoluted tubule (mean of left and right), fold change vs DMSO control; higher = larger pronephric angle
# Settings: 25 µM; exposure: 24-48 hpf
# Procedure, shortened: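 Dechorionated Tg(wt1b:EGFP) zebrafish embryos were treated with 25 μM compound in 0.5% DMSO, in HEPES-buffered E3 with 0.003% PTU, from 24 to 48 hpf at 28.5°C. On maximum projections of dorsal pronephros images, 16 hand-placed reference points in Fiji gave distances and angles, and values more than 2 SD from the feature mean were left out. Results are fold changes over the mean of same-day DMSO-treated embryos.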
row,SMILES,pronephric angle neck segment
1,CC1(C)OC(=O)NC1=O [Dimethadione],1.0483 ± 0.00042
2,CC[C@H](c1ccc(O)cc1)[C@@H](CC)c1ccc(O)cc1 [Hexestrol],1.22 ± 0.08
3,CS(=O)(=O)Nc1ccc([N+](=O)[O-])cc1Oc1ccccc1 [Nimesulide],1.38 ± 0.071
4,Cc1noc(NS(=O)(=O)c2ccc(N)cc2)c1C [Sulfisoxazole],0.97 ± 0.044
5,CN(Cc1ccc(C(C)(C)C)cc1)Cc1cccc2ccccc12 [Butenafine Hydrochloride],1.05 ± 0.12
6,CC1Cc2ccccc2N1NC(=O)c1ccc(Cl)c(S(N)(=O)=O)c1 (centres undefined) [Indapamide],0.988 ± 0.041
7,C[C@H]1C[C@H]2[C@@H]3CCC4=CC(=O)C=C[C@]4(C)[C@@]3(F)[C@@H](O)C[C@]2(C)[C@@]1(O)C(=O)CO [Betamethasone],1.04 ± 0.053
8,Nc1nc(N)nc(-c2cc(Cl)ccc2Cl)n1 [Irsogladine maleate],1.07 ± 0.029
9,CCc1nc(N)nc(N)c1-c1ccc(Cl)cc1 [Pyrimethamine],0.974 ± 0.018
10,CC1CNc2c(cccc2S(=O)(=O)N[C@@H](CCCNC(=N)N)C(=O)N2CC[C@@H](C)C[C@@H]2C(=O)O)C1 (some centres undefined) [Argatroban],0.997 ± 0.04
11,O=C1CCc2cc(OCCCCc3nnnn3C3CCCCC3)ccc2N1 [Cilostazol],0.994 ± 0.05
12,CN1CCN(C2=Nc3cc(Cl)ccc3Nc3ccccc32)CC1 [Clozapine],0.975 ± 0.058
13,CN(C)CCOC(c1ccc(Cl)cc1)c1ccccn1 (centres undefined) [Carbinoxamine maleate salt],1.01 ± 0.026
14,O=C(O)CCC(=O)c1ccc(-c2ccccc2)cc1 [Fenbufen],1.32 ± 0.18
